Results from the supplement of paper PMC3334620.
Over roughly 33,000 sequences, “E-score (-0.5 to 0.5)” has its median near -0.035; the highest 2% begin near 0.34. Only a selection was taken, and the highest values are over-represented in it overall.

target: T1, Mot3 (UniProt P54785); assay: PBM E-score (8-mer binding enrichment) (E-score (-0.5 to 0.5)); higher = stronger / more preferred TF binding; details: protein concentration: 200 nM; construct: GST-full length
T1 sequence: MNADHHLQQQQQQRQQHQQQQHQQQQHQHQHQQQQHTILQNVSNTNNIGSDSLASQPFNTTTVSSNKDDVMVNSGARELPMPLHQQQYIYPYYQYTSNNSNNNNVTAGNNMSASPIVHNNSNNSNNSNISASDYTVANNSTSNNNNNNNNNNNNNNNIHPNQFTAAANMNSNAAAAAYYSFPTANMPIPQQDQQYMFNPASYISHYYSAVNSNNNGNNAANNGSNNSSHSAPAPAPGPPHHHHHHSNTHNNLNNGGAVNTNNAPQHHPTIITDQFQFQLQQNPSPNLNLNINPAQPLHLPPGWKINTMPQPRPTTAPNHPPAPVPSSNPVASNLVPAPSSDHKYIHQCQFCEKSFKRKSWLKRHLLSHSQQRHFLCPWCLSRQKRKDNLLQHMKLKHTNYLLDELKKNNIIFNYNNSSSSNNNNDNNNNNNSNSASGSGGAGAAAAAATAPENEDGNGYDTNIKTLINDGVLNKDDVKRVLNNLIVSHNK
Method in brief: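 Masliner-normalised scans of fluorescent anti-GST signal were the basis for scoring. That signal came from GST-tagged yeast transcription factors applied at about 100-200 nM to double-stranded universal all-10-mer Agilent arrays on fresh or once-stripped slides. Each ungapped eight-base word, pooled with its reverse complement, received an E-score from the Universal PBM Analysis Suite.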

Sequence	PBM E-score
ACAAGGCT	0.111
TATTAACA	0.359
GGGGTAGA	-0.0141
GTTGCTTA	0.0798
GGCCGAAA	-0.186
TTAAGTAA	0.0348
AATCTATG	-0.00189
GATGTAAC	0.175
CAAATGTA	0.272
GTTCACGA	-0.101
AGGGTAGG	0.0464
ATGTACAG	0.247
AGGAAAGC	0.405
CGCTCTTC	-0.174
ATTGCCAC	-0.0828
CAATGAGG	-0.197
GCGTTTCC	0.0476
CCACAGGC	0.194
CGTGTGCC	0.23
CGGCACTC	-0.251
AACACGGC	0.257
GGAAGGCC	-0.214
ATTAGAAC	0.0827
AACACACA	0.34
ACGTTAAA	0.3

Sequence	PBM E-score
CTAGGTCA	-0.135
CCTGTTAA	0.297
CACTGTGA	-0.103
CAGTGGCG	-0.266
ACGGCAGG	-0.17
AAGTGTAC	0.0824
GATTACGC	0.23
AGGAACCC	0.444
AGAGGCAC	0.465
TGTGTTAA	0.401
ACAGGTAC	0.423
CCGGCAAG	-0.0693
CGGAACGA	0.0162
AAAATACA	0.298
ACAGGATG	0.00887
GGCTCGTA	0.112
GGGCAAAC	0.0101
AGCAGGAC	-0.096
ACGCGTAA	0.317
CTTGCCCC	-0.209
CGGCACCA	-0.159
GTCTACAC	0.275
CACTGGTA	-0.00383
AGCAGAAT	0.059
AGGCAACC	0.483

Sequence	PBM E-score
GGAAACGA	0.0799
ATAAGGCA	0.46
AAATGCAC	0.0764
AACATGTC	0.296
AGCATGTG	0.179
AAGAACCT	0.191
GGCACGGA	0.397
CGGGAACA	0.147
CAAGGCCC	0.0163
GGTGTGTA	0.335
CGAAAAAG	0.142
GCCTTGCC	0.416
GACCTCGA	-0.139
ATCCTGAA	0.0408
AGTGTAAG	0.00213
CCCTTGCG	-0.214
CAAGGACC	0.0666
TCAGGCAA	0.483
AGTTAGGA	0.108
CGGGGGGC	-0.295
CCAGGTAA	0.238
CAAAGCAG	0.05
ATATGTGA	0.197
CTTGTAAC	0.281
AATACATT	0.235

Sequence	PBM E-score
ACTGAATC	-0.0804
GTGCCCCA	-0.248
AAACAAGC	0.0864
CACATGTC	0.196
GGTACATA	0.238
ATAGACCC	0.178
TAAAGGGA	0.016
ATTACATA	0.406
CAGTGTAG	0.154
GCATGTAA	0.41
CCGGGTCC	-0.279
CCATCTGC	-0.272
ATGAAAGC	0.103
AAGTACCT	0.338
AACTAGAT	0.138
CAAGGATG	0.121
TATGTAAA	0.434
TACTGAAA	0.037
AAGGTCCC	-0.184
ACCTGATA	0.203
CCGTGTAG	0.367
AGCCAAAT	-0.0958
CGGAACTC	-0.29
GGCGTGCA	-0.243
AAGGTACA	0.394

Sequence	PBM E-score
ATCATCTG	-0.0881
AACAGCAA	0.0647
GAGGAAAC	-0.027
TAGGAGCA	0.0656
ATCGCTTC	-0.178
AGGAAAGA	0.282
GTACCTGA	0.402
CCTAGGAA	0.018
CTAAGGCA	0.452
GCTGTTTA	-0.0345
CATCTACA	0.262
ACTACATC	0.173
CTTAAGGC	0.314
ACACAACA	0.307
ATAACACA	0.332
AGGAACTG	0.413
ACGCACCT	0.129
AGCAGGCA	0.483
GGGCACAA	0.0559
AGGATTGC	-0.0652
ACCATTAA	0.0184
CCACTCGA	-0.0827
AAAGTCGG	-0.0308
ATCGAACC	-0.089
CCAGGAAA	0.324

Sequence	PBM E-score
ACAGGCGG	-0.015
ATAACCCC	-0.207
AAGAGAAC	0.0546
CGTACCTC	-0.144
CAAACGTG	0.0815
ATACACAG	0.332
CACATGTA	0.344
GTGTAAAA	0.377
AGAGTTTC	-0.198
AAGAAGTC	-0.0398
CGTGTACC	0.277
CGCATGGA	-0.0319
AGAGGGCC	-0.371
CCTGTGCG	0.185
AATTGCCT	0.472
CCTTTGAC	0.125
CCCCTACA	0.0392
GAGCCCAA	-0.136
CTCGTCTA	-0.168
ACAGGCGC	0.371
CAGAGAGC	-0.316
TCCAGGGA	-0.212
AAATACAT	0.344
ATGGGAGC	-0.193
CGTGTAGC	0.228

Sequence	PBM E-score
CGTATGCA	-0.0506
TCTGGTCA	-0.0723
AACACACG	0.266
AGGAACAT	0.422
CTGAGGCA	0.257
GCATGATA	0.0933
CTGTGTAC	0.294
CCATGTTA	0.339
GCATAGGC	0.166
GCCTCCGA	0.0149
GCGCCTAC	0.358
GTTACAAA	0.223
GTACCTAA	0.374
ACCTCAGC	-0.124
AAACTGAA	0.0399
AATGTAAC	0.218
ACGGTTGG	-0.106
CGACTAGA	-0.0287
GGTGCCGA	0.0164
ATGGGCAC	0.333
AGGCAAGG	0.483
CAAGTCGG	-0.254
CATGTATC	0.277
GGCGTTAA	0.149
AGAAGTGG	-0.199

Sequence	PBM E-score
TACAGGCA	0.484
CGCTCATA	-0.225
TTCCTAAA	0.408
ACAAATCT	0.103
CGCACGGA	-0.207
AAGTTAAA	0.219
CAGCAACC	-0.184
CTTACAGC	0.00061
GATCTCTA	-0.137
CTCTGTAC	0.0774
CGACAGTA	-0.196
CAAGGCAA	0.479
CAGACATG	0.106
TGTCTCAA	-0.078
GTACAGGA	0.343
ACATGTGA	0.225
AAGCATCC	-0.202
TACAGCGA	-0.184
AGGTACAA	0.363
TAACACGA	0.402
ATAGGCAC	0.491
ACCCGTGC	-0.0819
ACTCGAAT	0.00379
CTTCGGTC	-0.0958
AACATGTT	0.387

Sequence	PBM E-score
ACCTTCCT	0.0149
AATTGGTA	0.113
ATAAGGAA	0.299
GTCAGGCA	0.469
AGAAGGTA	0.347
CATTCTCA	0.0726
GGGCGTAA	0.135
CCGTGTTA	0.376
AGAAAAGC	-0.171
GTTACATA	0.333
ATCGGCGG	-0.342
TTAACGAA	0.128
AGCCAAGG	-0.106
GCGTGTTA	0.393
AGTGTAGA	0.151
CGCGTTAA	0.368
ACAGGCAA	0.489
CTACTGTC	-0.103
CAGGTGCA	0.0796
CATACAGC	-0.19
